# Results reported in the supplement of paper PMC11172423.
# Unmarked numbers belong to inactive results.
# Test system: Falciformispora senegalensis CBS197.79
# Assay: growth relative to untreated control; higher = less inhibition, active = 20 or less
# Settings: 25 µM
# Procedure, shortened: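 Viability readout used either MTS (2 h, 490 nm) or resazurin (600 nm). Before this, hyphal fragments of M. mycetomatis MM55 or F. senegalensis CBS197.79 in colourless RPMI 1640 with L-glutamine and MOPS (68–72% transmission at 660 nm) had been exposed in 96-well plates to compound at 100 or 25 µM for 7 days at 37 °C. Growth denotes metabolic activity relative to the untreated growth control, with a medium-plus-dye blank subtracted from both.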
row,Compound,growth
1,CC(=O)Nc1ccc(NC(=O)c2cc(-c3ccc(C)cc3O)n[nH]2)cc1,81.7%
2,CN(C)C[C]1[CH][CH][CH][C]1CNc1ccnc2cc(Cl)ccc12.[CH]1[CH][CH][CH][CH]1.[Fe],59.2%
3,CC(C)c1nc(CN(C)C(=O)N[C@H](C(=O)N[C@@H](Cc2ccccc2)C[C@H](O)[C@H](Cc2ccccc2)NC(=O)OCc2cncs2)C(C)C)cs1,101%
4,C[C@@H](C1CCCCC1)n1c(-c2cc3c(cc2Br)OCO3)nc2cc(C(=O)Nc3ccc(C#N)cc3)ccc21,106%
5,OB(O)O,90.6%
6,COc1cccc(-c2ccc(NC(=O)C3=C(C(=O)O)CCC3)c(F)c2)c1,109%
7,CCOC(=O)C1=C(CC)NC2=C(C(=O)CC(C)(C)C2)C1c1ccc(Br)cc1 (configuration not stated),82.3%
8,COCC[C@H](NC(=O)c1cc2ccc(C(F)(F)F)cc2[nH]1)c1ccccc1,95.1%
9,O=C(Nc1cc(Cl)cc(Cl)c1O)c1c(O)c(Cl)cc(Cl)c1Cl,89.9%
10,CN(C)CCCN1c2ccccc2CCc2ccc(Cl)cc21,51.5%
11,CC[C@@H]([C@H](C)O)n1ncn(-c2ccc(N3CCN(c4ccc(OC[C@@H]5CO[C@@](Cn6cncn6)(c6ccc(F)cc6F)C5)cc4)CC3)cc2)c1=O,25.2%
12,CCCCN(CCCC)CC(O)c1cc(Cl)cc2c1-c1ccc(Cl)cc1/C2=C/c1ccc(Cl)cc1 (configuration not stated),98.7%
13,Cc1ccc(C(=O)Nc2ccc(CN3CCN(C)CC3)c(C(F)(F)F)c2)cc1C#Cc1cnc2cccnn12,20.7%
14,FC(F)(F)c1cc(Nc2nc3cnc(NCC4CC4)nc3n2C2CCNCC2)cc(C(F)(F)F)c1,81.9%
15,Clc1ccc2ncc(-c3cccc(NC4CCNC4)n3)n2c1 (configuration not stated),92%
16,CCN1C(=O)N(CCC(C)C)C2(CCN(Cc3cc(O)cc(Cl)c3)CC2)C1=O,91%
17,CC(C)(C)NC(=O)N[C@H](C(=O)N1C[C@H]2[C@@H]([C@H]1C(=O)NC(CC1CCC1)C(=O)C(N)=O)C2(C)C)C(C)(C)C (some centres not stated),103%
18,Clc1ccc(Nc2nc3cnc(NC4CC4)nc3n2C2CCNCC2)cc1Cl,76.9%

row,Compound,growth
1,N#Cc1c(N)nc(NC2CC2)nc1N,99.7%
2,Cc1cc2c(cc1Cl)N(C(=O)Nc1cc(F)cc(-c3cncnc3)c1)CC2,87%
3,COc1ccc2cc1Oc1ccc(cc1)C[C@H]1c3cc(c(OC)cc3CCN1C)Oc1c(O)c(OC)cc3c1[C@@H](C2)N(C)CC3,100%
4,CC(C)Nc1ncc2nc(Nc3cc(F)cc(Cl)c3)n(C3CCNCC3)c2n1,101%
5,C[C@H](NC(=O)c1cc2nc(C(F)(F)F)ccc2[nH]1)c1ccccc1,88.2%
6,CCC(CC)COC(=O)[C@H](C)NP(=O)(OC[C@H]1O[C@@](C#N)(c2ccc3c(N)ncnn23)[C@H](O)[C@@H]1O)Oc1ccccc1 (some centres not stated),109%
7,CCCCCOc1ccc(-c2ccc(-c3ccc(C(=O)N[C@H]4C[C@@H](O)[C@@H](O)NC(=O)[C@@H]5[C@@H](O)[C@@H](C)CN5C(=O)[C@H]([C@@H](C)O)NC(=O)[C@H]([C@H](O)[C@@H](O)c5ccc(O)cc5)NC(=O)[C@@H]5C[C@@H](O)CN5C(=O)[C@H]([C@@H](C)O)NC4=O)cc3)cc2)cc1,84.5%
8,Cc1ccc(C)c2sc(N(CCCn3ccnc3)C(=O)c3ccco3)nc12,38.5%
9,Cc1c[nH]c(-c2cccc(C(=O)NC3CCC(CCN4CCc5ccc(C#N)cc5CC4)CC3)c2)n1 (configuration not stated),74.1%
10,C[C@]1(c2nc3c(C(N)=O)cccc3[nH]2)CCCN1,95.9%
11,CS(=O)(=O)c1ccc(-c2cnn3c2NC(c2cccc(S(=O)(=O)C4CC4)c2)CC3)cc1 (configuration not stated),72.5%
12,COc1ccc(-c2cc3ncnc(N4CCN(CCN5CCCC5)CC4)c3s2)cc1,7.35% (active)
13,O=C(CCCN1CCC(O)(c2ccc(Cl)cc2)CC1)c1ccc(F)cc1,103%
14,OCCN1CCN(CCCN2c3ccccc3Sc3ccc(C(F)(F)F)cc32)CC1,1.11% (active)
15,COc1ccc(Cl)cc1-c1nc(C(=O)NCCN2CCCCC2)c(C(C)C)s1,94.5%
16,Cc1nn(C2CCS(=O)(=O)C2)c(C)c1C1Nc2ccccc2C(=O)N1Cc1ccc2c(c1)OCO2 (configuration not stated),84.3%
17,FC(F)(F)c1cc(Cl)cc(Nc2nc3cnc(NCC4CC4)nc3n2C2CCNCC2)c1,95%
18,Nc1nonc1-c1nc2c(-c3cccc(Cl)c3)nccc2n1CCCNC(=O)Cc1ccc(Cl)cc1,90%

# Same assay, conditions: 100 µM
row,Compound,growth
1,CC(=O)Nc1ccc(NC(=O)c2cc(-c3ccc(C)cc3O)n[nH]2)cc1,82.2%
2,CN(C)C[C]1[CH][CH][CH][C]1CNc1ccnc2cc(Cl)ccc12.[CH]1[CH][CH][CH][CH]1.[Fe],58%
3,CC(C)c1nc(CN(C)C(=O)N[C@H](C(=O)N[C@@H](Cc2ccccc2)C[C@H](O)[C@H](Cc2ccccc2)NC(=O)OCc2cncs2)C(C)C)cs1,104%
4,C[C@@H](C1CCCCC1)n1c(-c2cc3c(cc2Br)OCO3)nc2cc(C(=O)Nc3ccc(C#N)cc3)ccc21,102%
5,OB(O)O,104%
6,COc1cccc(-c2ccc(NC(=O)C3=C(C(=O)O)CCC3)c(F)c2)c1,105%
7,CCOC(=O)C1=C(CC)NC2=C(C(=O)CC(C)(C)C2)C1c1ccc(Br)cc1 (configuration not stated),87%
8,COCC[C@H](NC(=O)c1cc2ccc(C(F)(F)F)cc2[nH]1)c1ccccc1,92.9%
9,O=C(Nc1cc(Cl)cc(Cl)c1O)c1c(O)c(Cl)cc(Cl)c1Cl,12.5% (active)
10,CN(C)CCCN1c2ccccc2CCc2ccc(Cl)cc21,12.5% (active)
11,CC[C@@H]([C@H](C)O)n1ncn(-c2ccc(N3CCN(c4ccc(OC[C@@H]5CO[C@@](Cn6cncn6)(c6ccc(F)cc6F)C5)cc4)CC3)cc2)c1=O,24.1%
12,CCCCN(CCCC)CC(O)c1cc(Cl)cc2c1-c1ccc(Cl)cc1/C2=C/c1ccc(Cl)cc1 (configuration not stated),96.3%
13,Cc1ccc(C(=O)Nc2ccc(CN3CCN(C)CC3)c(C(F)(F)F)c2)cc1C#Cc1cnc2cccnn12,-2.57% (active)
14,FC(F)(F)c1cc(Nc2nc3cnc(NCC4CC4)nc3n2C2CCNCC2)cc(C(F)(F)F)c1,20.9%
15,Clc1ccc2ncc(-c3cccc(NC4CCNC4)n3)n2c1 (configuration not stated),83.1%
16,CCN1C(=O)N(CCC(C)C)C2(CCN(Cc3cc(O)cc(Cl)c3)CC2)C1=O,92.9%
17,CC(C)(C)NC(=O)N[C@H](C(=O)N1C[C@H]2[C@@H]([C@H]1C(=O)NC(CC1CCC1)C(=O)C(N)=O)C2(C)C)C(C)(C)C (some centres not stated),101%
18,Clc1ccc(Nc2nc3cnc(NC4CC4)nc3n2C2CCNCC2)cc1Cl,91.4%

row,Compound,growth
1,N#Cc1c(N)nc(NC2CC2)nc1N,92.9%
2,Cc1cc2c(cc1Cl)N(C(=O)Nc1cc(F)cc(-c3cncnc3)c1)CC2,101%
3,COc1ccc2cc1Oc1ccc(cc1)C[C@H]1c3cc(c(OC)cc3CCN1C)Oc1c(O)c(OC)cc3c1[C@@H](C2)N(C)CC3,19.7% (active)
4,CC(C)Nc1ncc2nc(Nc3cc(F)cc(Cl)c3)n(C3CCNCC3)c2n1,99.6%
5,C[C@H](NC(=O)c1cc2nc(C(F)(F)F)ccc2[nH]1)c1ccccc1,95.9%
6,CCC(CC)COC(=O)[C@H](C)NP(=O)(OC[C@H]1O[C@@](C#N)(c2ccc3c(N)ncnn23)[C@H](O)[C@@H]1O)Oc1ccccc1 (some centres not stated),96.3%
7,CCCCCOc1ccc(-c2ccc(-c3ccc(C(=O)N[C@H]4C[C@@H](O)[C@@H](O)NC(=O)[C@@H]5[C@@H](O)[C@@H](C)CN5C(=O)[C@H]([C@@H](C)O)NC(=O)[C@H]([C@H](O)[C@@H](O)c5ccc(O)cc5)NC(=O)[C@@H]5C[C@@H](O)CN5C(=O)[C@H]([C@@H](C)O)NC4=O)cc3)cc2)cc1,67.5%
8,Cc1ccc(C)c2sc(N(CCCn3ccnc3)C(=O)c3ccco3)nc12,30%
9,Cc1c[nH]c(-c2cccc(C(=O)NC3CCC(CCN4CCc5ccc(C#N)cc5CC4)CC3)c2)n1 (configuration not stated),92.9%
10,C[C@]1(c2nc3c(C(N)=O)cccc3[nH]2)CCCN1,93.8%
11,CS(=O)(=O)c1ccc(-c2cnn3c2NC(c2cccc(S(=O)(=O)C4CC4)c2)CC3)cc1 (configuration not stated),88.1%
12,COc1ccc(-c2cc3ncnc(N4CCN(CCN5CCCC5)CC4)c3s2)cc1,14.9% (active)
13,O=C(CCCN1CCC(O)(c2ccc(Cl)cc2)CC1)c1ccc(F)cc1,14.2% (active)
14,OCCN1CCN(CCCN2c3ccccc3Sc3ccc(C(F)(F)F)cc32)CC1,8.28% (active)
15,COc1ccc(Cl)cc1-c1nc(C(=O)NCCN2CCCCC2)c(C(C)C)s1,77.6%
16,Cc1nn(C2CCS(=O)(=O)C2)c(C)c1C1Nc2ccccc2C(=O)N1Cc1ccc2c(c1)OCO2 (configuration not stated),93.6%
17,FC(F)(F)c1cc(Cl)cc(Nc2nc3cnc(NCC4CC4)nc3n2C2CCNCC2)c1,17.6% (active)
18,Nc1nonc1-c1nc2c(-c3cccc(Cl)c3)nccc2n1CCCNC(=O)Cc1ccc(Cl)cc1,110%
